Holding throughout (assay): protein-binding microarray (PBM); PBM: ~300 nM protein, 6 mM HEPES pH 7.8, 80 mM KCl, 0.5 mM EDTA, 0.5 mM EGTA, 6% glycerol, 35 ng/ul poly-dIdC, 1% milk, 1 h, room temperature; Ap Aiptasia and Nv Nematostella (sea anemones) / Co Capsaspora / Aq Amphimedon (sponge) / Dm Drosophila / Hu human; RHD is the Rel homology domain; high values mean tight binding
Holding throughout (settings): dsDNA, one strand shown

Assay [1] has as its target T1, GST-Ap-NF-kB RHD (Exaiptasia pallida (Aiptasia), UniProt A0A913YAJ5 2-422).
T1 sequence: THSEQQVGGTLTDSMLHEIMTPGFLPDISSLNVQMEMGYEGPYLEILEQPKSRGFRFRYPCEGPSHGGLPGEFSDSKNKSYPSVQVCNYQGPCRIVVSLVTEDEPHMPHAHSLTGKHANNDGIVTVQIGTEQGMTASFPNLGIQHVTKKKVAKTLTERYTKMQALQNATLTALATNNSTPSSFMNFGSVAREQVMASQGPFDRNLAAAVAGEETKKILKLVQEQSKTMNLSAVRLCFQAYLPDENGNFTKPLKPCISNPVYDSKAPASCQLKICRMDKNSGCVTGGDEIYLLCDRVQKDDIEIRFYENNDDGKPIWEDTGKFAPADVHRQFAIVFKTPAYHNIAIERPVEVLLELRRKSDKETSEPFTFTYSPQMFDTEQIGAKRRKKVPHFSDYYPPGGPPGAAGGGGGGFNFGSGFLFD

For assay [2], the target named is T2, GST-Nv-NF-kB (Cys allele) (Nematostella vectensis, UniProt E5G601 2-411).
T2 sequence: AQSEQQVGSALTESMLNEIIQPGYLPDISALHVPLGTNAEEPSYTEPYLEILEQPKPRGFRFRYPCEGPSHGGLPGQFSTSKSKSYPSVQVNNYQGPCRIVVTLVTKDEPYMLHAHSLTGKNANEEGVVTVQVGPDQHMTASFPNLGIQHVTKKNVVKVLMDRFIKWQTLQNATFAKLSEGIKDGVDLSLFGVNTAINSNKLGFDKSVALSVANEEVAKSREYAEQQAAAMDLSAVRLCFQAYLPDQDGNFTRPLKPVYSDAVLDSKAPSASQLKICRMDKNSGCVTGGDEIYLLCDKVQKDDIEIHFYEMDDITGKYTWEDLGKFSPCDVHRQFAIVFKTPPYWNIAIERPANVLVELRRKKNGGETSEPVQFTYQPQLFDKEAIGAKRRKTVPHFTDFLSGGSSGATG

Assay [3] addresses T3, GST-Nv-NF-kB (Ser allele) (Nematostella vectensis, UniProt A7UNT2 2-411).
T3 sequence: T2 sequence with Q21R, C66S, S207N, E215Q, V217A, E225K, A268E, D399E

In assay [4] the target is T4, GST-Co-NF-kB (Capsaspora owczarzaki, UniProt F1ARL5 200-546).
T4 sequence: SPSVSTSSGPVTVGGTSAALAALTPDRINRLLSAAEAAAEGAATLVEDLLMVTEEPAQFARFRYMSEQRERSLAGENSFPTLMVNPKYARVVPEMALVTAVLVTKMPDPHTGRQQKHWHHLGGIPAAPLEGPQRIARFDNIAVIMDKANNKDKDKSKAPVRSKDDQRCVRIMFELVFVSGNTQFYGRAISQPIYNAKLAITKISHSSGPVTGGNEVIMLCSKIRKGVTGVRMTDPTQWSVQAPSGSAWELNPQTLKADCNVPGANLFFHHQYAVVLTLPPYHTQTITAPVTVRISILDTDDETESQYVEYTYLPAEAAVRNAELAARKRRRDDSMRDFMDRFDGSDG

Assay [5] has as its target T5, GST-Dm-Relish (Drosophila melanogaster, UniProt Q94527 99-473).
T5 sequence: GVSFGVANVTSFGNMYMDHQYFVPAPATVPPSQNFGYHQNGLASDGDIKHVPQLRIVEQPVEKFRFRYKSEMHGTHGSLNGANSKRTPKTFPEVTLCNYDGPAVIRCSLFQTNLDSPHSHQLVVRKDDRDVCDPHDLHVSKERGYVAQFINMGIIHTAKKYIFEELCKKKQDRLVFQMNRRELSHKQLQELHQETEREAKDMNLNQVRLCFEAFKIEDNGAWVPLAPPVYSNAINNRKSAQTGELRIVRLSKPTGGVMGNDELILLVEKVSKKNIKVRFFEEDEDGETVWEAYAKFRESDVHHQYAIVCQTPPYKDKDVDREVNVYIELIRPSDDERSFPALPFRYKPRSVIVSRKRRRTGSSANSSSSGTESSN

Assay [6] addresses T6, GST-Aq-NF-kB (Amphimedon queenslandica, UniProt A9Y5G7 2-389).
T6 sequence: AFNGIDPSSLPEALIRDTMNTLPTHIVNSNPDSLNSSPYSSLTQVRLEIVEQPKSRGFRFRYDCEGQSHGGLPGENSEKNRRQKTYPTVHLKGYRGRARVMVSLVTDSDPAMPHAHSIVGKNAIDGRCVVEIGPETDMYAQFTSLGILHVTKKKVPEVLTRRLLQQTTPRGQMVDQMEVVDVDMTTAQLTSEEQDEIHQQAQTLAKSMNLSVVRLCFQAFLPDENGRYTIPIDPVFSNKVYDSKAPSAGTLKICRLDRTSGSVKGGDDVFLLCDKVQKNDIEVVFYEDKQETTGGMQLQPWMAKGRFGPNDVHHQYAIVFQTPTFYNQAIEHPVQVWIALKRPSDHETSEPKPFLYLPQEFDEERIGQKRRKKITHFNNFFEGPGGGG

Assay [7] concerns the target GST-Hu-p50 (Homo sapiens, UniProt P19838 7-356).

We go through twelve sequences from publication PMC5700166.

Positions count from the first letter of the chain named.

Chain of GST-Hu-p50 (P19838 7-356): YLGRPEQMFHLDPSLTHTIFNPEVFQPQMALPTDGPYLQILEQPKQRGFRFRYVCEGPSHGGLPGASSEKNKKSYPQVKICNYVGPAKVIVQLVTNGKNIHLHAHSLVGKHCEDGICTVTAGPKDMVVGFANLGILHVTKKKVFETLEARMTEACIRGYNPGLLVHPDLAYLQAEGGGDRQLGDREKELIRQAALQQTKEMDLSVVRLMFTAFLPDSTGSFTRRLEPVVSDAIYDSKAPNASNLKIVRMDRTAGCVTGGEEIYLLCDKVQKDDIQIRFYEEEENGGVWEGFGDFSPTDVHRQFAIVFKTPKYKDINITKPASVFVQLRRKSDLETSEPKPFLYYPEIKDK

Consider “CCGATTAACATCAAAATAGTCCCTGATGTTAATCGGGTCTTGATTCGCTTGACGCTGCTG”, for which the binding signal came to 7.45 z-score in assay [1]; 7.77 z-score in assay [2]; 7.5 z-score in assay [3]; 2.01 z-score in assay [4]; 4.37 z-score in assay [5]; 6.34 z-score in assay [6]. This sequence returned a binding signal in assay [7] of 5.5 z-score.

Take “CCGATTAACATCAAAGAATTCCCTGATGTTAATCGGGTCTTGATTCGCTTGACGCTGCTG”: the binding signal worked out at 5.56 z-score in assay [1]; 7.26 z-score in assay [2]; 7.47 z-score in assay [3]; 4.52 z-score in assay [4]; 5.42 z-score in assay [5]; 6.11 z-score in assay [6]. The binding signal in assay [7] turned out to be 5.05 z-score.

In the case of “CCGATTAACATCAAATACCCCCATGATGTTAATCGGGTCTTGATTCGCTTGACGCTGCTG”, the binding signal in assay [1] was 6.79 z-score; in assay [2], 4.49 z-score; in assay [3], 4.86 z-score; in assay [4], 5.57 z-score; in assay [5] it was 3.98 z-score; in assay [6], 4.48 z-score. This sequence also returned a binding signal in assay [7] of 5.11 z-score.

For “CCGATTAACATCACGGGTTCCCCTGATGTTAATCGGGTCTTGATTCGCTTGACGCTGCTG”, the binding signal stood at 7.55 z-score in assay [1]; 5.61 z-score in assay [2]; 6.62 z-score in assay [3]; 5.5 z-score in assay [4]; 7.65 z-score in assay [5]; 4.79 z-score in assay [6]. Moreover, the binding signal in assay [7] worked out at 4.64 z-score.

Consider “CCGATTAACATCACCGGGGATAGTGATGTTAATCGGGTCTTGATTCGCTTGACGCTGCTG”, for which the binding signal in assay [1] came out at 3.55 z-score; in assay [2] it was 2.68 z-score; in assay [3], 3.34 z-score; in assay [4], 3.83 z-score; in assay [5], 2.1 z-score; in assay [6] it was 1.82 z-score. In addition, the binding signal in assay [7] came to 2.98 z-score.

In the case of “CCGATTAACATCAGGGGATTGCATGATGTTAATCGGGTCTTGATTCGCTTGACGCTGCTG”, the binding signal came to 5.77 z-score in assay [1]; 5.89 z-score in assay [2]; 6.93 z-score in assay [3]; 2.38 z-score in assay [4]; 4.62 z-score in assay [5]; 4.23 z-score in assay [6]. The binding signal in assay [7] amounted to 5.31 z-score.

“CCGATTAACATCAGAGGATTCCCTGATGTTAATCGGGTCTTGATTCGCTTGACGCTGCTG”: the binding signal was 3.72 z-score in assay [1]; 4.52 z-score in assay [2]; 4.31 z-score in assay [3]; 2.44 z-score in assay [4]; 7.61 z-score in assay [5]; 4.43 z-score in assay [6]. In assay [7], this sequence had a binding signal of 2.84 z-score.

Consider “CCGATTAACATCAAGGGGGAAATTGATGTTAATCGGGTCTTGATTCGCTTGACGCTGCTG”, for which the binding signal in assay [1] stood at 7.69 z-score; in assay [2], 8.6 z-score; in assay [3], 10.5 z-score; in assay [4], 8.86 z-score; in assay [5], 5.87 z-score; in assay [6] it was 7.06 z-score. Also, the binding signal in assay [7] is 7.51 z-score.

Regarding “CCGATTAACATCAAAAAATCCCATGATGTTAATCGGGTCTTGATTCGCTTGACGCTGCTG”, the binding signal in assay [1] was 4.84 z-score; in assay [2], 5.22 z-score; in assay [3], 4.17 z-score; in assay [4], 2.05 z-score; in assay [5], 8.41 z-score; in assay [6], 5.43 z-score. In assay [7], this sequence had a binding signal of 4.75 z-score.

For “CCGATTAACATCAGAAAAGTCCCTGATGTTAATCGGGTCTTGATTCGCTTGACGCTGCTG”, the binding signal in assay [1] worked out at 7.92 z-score; in assay [2] it was 10.1 z-score; in assay [3], 9.94 z-score; in assay [4], 1.28 z-score; in assay [5], 8.36 z-score; in assay [6], 8.15 z-score. In assay [7], this sequence yielded a binding signal of 6.91 z-score.

Turning to “CCGATTAACATCAGGCAGTCCCCTGATGTTAATCGGGTCTTGATTCGCTTGACGCTGCTG”, the binding signal is 5.54 z-score in assay [1]; 4.49 z-score in assay [2]; 3.59 z-score in assay [3]; 1.33 z-score in assay [4]; 4.55 z-score in assay [5]; 5.52 z-score in assay [6]. Moreover, the binding signal in assay [7] is 4.48 z-score.

For the sequence “CCGATTAACATCAAATATTCCCCTGATGTTAATCGGGTCTTGATTCGCTTGACGCTGCTG”, the binding signal in assay [1] is 8.25 z-score; in assay [2] it was 10.7 z-score; in assay [3] it was 11 z-score; in assay [4], 10.1 z-score; in assay [5], 7.22 z-score; in assay [6] it was 8.12 z-score. Further, the binding signal in assay [7] stood at 6.65 z-score.
